In PubChem BioAssay (NCATS) one finds outcome data, which are given here for 40 compounds.

Results filed as inconclusive are left out. Active and inactive are the calls of the source. Calls come from the whole dose curve; as a rule, active = well fitted activation curve with a large enough effect; inconclusive = small, poorly fitted or top-dose-only effect; inactive = no such curve, though single readings can be large or run the other way.

This assay in a line: qHTS for Activators of Parkin Expression: LOPAC Validation Assay (FLuc Reporter) (AID 720573). The settings on record: Cell line, PRKN promoter firefly luciferase reporter, vehicle wells = 0, positive control = 100%; series mostly up to 46.1 µM. From the text: Parkin is an E3 ubiquitin ligase localized in the cytosol of cells expressed in many tissues, including brain, skeletal muscle, heart and liver tissues. One hour after stress induction by mitochondrial uncouplers (which mimic mitochondria damage by decreasing the mitochondrial inner membrane electrochemical gradient that is used to produce ATP), Parkin translocates from the cytosol to mitochondria in many cultured cell types, including neurons and HeLa cells. Administration of other mitochondrial poisons, such as Paraquat and azide in cells lacking mitochondrial DNA (mtDNA), induces Parkin translocation to mitochondria. […] It was proposed that Parkin (together with Pink1) mediates a mitochondrial quality control pathway to maintain organelle population fidelity by removing damaged mitochondria. Understanding the normal physiologic role of Parkin (and Pink1) may uncover novel treatment strategies for sporadic Parkinson's disease patients with mutation in these genes.
A cell based qHTS in 1536 well format was developed assess modulation of Parkin expression using a neuronal cell line that stably expresses a stably expresses a luminescent coincidence reporter (FLuc and NLuc reporters) behind the Parkin promoter. The LOPAC library is used to validate the assay for quantitative high-throughput screening. The data herein reports the signal from the FLuc reporter. An increase in this signal = activation of Parkin expression. For this assay , a positive control normalized signal increase corresponding to a high quality qHTS curve class in both luminescent channels is the desired outcome for this assay.
NIH Chemical Genomics Center [NCGC]
NIH Molecular Libraries Probe Centers Network [MLPCN]
Assay Submitter (PI): Richard Youle, National Institute of Neurological Disorders and Strokes (NINDS), NIH
[1] Narendra, D., et al., Parkin is recruited selectively to impaired mitochondria and promotes their autophagy. J Cell Biol, 2008. 183(5): p. 795-803.
[2] Suen, D.F., et al., Parkin overexpression selects against a deleterious mtDNA mutation in heteroplasmic cybrid cells. Proc Natl Acad Sci U S A, 2010. […] 11835-40.
[3] Cheng K, Inglese J. A coincedence reporter-gene system for high-throughput screening. Nat Methods. 2012: 9(10);937
Five microliters (1,500 cells/well) of the Parkin coincidence reporter cells were seeded to 1536 well assay plates (Greiner Catalog # 789173-F) and incubated at 37 C, 5% CO2 for 24 hours. Compounds (23 nL) were pinned using the Kalypsys robotic system equipped with 1536 pin head adaptor in 7-point dose response. The assay plates were incubated for additional 24 hr at 37 C, 5% CO2 followed by a volume reduction in each well to 2 uL using an automated plate washer/aspirator. Following the volume reduction,2 uL of FLuc detection reagent and plates were incubated for 10 minutes at room temperature. The FLuc luminescence signal was obtained using the PerkinElmer ViewLux plate imager and then 2 uL of NanoLuc detection reagent was added to the plates. After another 10 minute incubation, NanoLuc signal was obtained using the PerkinElmer ViewLux plate imager as before. Data from each channel was normalized to DMSO (neutral control) and the positive control compounds (100%).
(In general: In qHTS, concentration-response curves come from the screen itself.)
With `CCCC(C(=O)OCCN(CC)CC)(c1ccccc1)c1ccccc1`, the compound was called inactive. Next, `C[C@]12CCC(=O)C=C1CC[C@@H]1[C@@H]2C(=O)C[C@@]2(C)[C@H]1CC[C@]2(O)C(=O)CO`: “inactive”; `CO[C@@]1(NC(=O)CSCC#N)C(=O)N2C(C(=O)O)=C(CSc3nnnn3C)CS[C@@H]21`: “inactive”. In the case of `CCCN(CCC)C(=O)C(CCC(=O)O)NC(=O)c1ccccc1` (stereo not given), the compound was classed as inactive. The same measure for `Cc1nnc(SCC2=C(C(=O)O)N3C(=O)[C@@H](NC(=O)Cn4cnnn4)[C@H]3SC2)s1`: “inactive”; for `CN(C)C/C=C(/c1ccc(Br)cc1)c1cccnc1`: “inactive”.

For `COC(=O)C1=C(C)NC(C)=C(C(=O)OCCN(C)Cc2ccccc2)C1c1cccc([N+](=O)[O-])c1` (stereo not given), the result was inactive. The same measure for `Cc1ccc(Cl)c(Nc2ccccc2C(=O)O)c1Cl`: “inactive”; for `NCCCNCCSP(=O)(O)O`: “inactive”. The same measure for `CNCCC(Oc1ccccc1OC)c1ccccc1` (stereo not given): “inactive”. Next, `CCOC(=O)C1=C(C)NC(C)=C(C(=O)OC)C1c1cccc(Cl)c1Cl` (stereo not given): “inactive”; `CCNC(=O)N1CCN(CCCC(c2ccc(F)cc2)c2ccc(F)cc2)CC1`: “inactive”; `COc1ccc(CN(CCN(C)C)c2ccccn2)cc1`: “inactive”. Turning to `CC(C)(C)c1ccc(C(=O)CCCN2CCC(OC(c3ccccc3)c3ccccc3)CC2)cc1`, the compound was classed as inactive. The same measure for `CCOC(=O)c1cnc2c(cnn2CC)c1NN=C(C)C`: “inactive”. Next, `O=C(O)CP(=O)(O)O`: “inactive”.

Turning to `Nc1c2c(nc3ccccc13)CCCC2O` (stereo not given), the compound was classed as inactive. The same measure for `N[C@@H](COP(=O)(O)O)C(=O)O`: “inactive”. For the compound `O=C(O)CN(CCOCCOCCN(CC(=O)O)CC(=O)O)CC(=O)O`, the result was inactive.

With `CC(=O)[C@]1(O)Cc2c(O)c3c(c(O)c2[C@@H](O[C@H]2C[C@H](N)[C@H](O)[C@H](C)O2)C1)C(=O)c1ccccc1C3=O`, the compound was classed as inactive. The same measure for `OCCN1CCN(CCCN2c3ccccc3C=Cc3ccccc32)CC1`: “inactive”. The same measure for `C(=C\c1ccccc1)/CN1CCN(C(c2ccccc2)c2ccccc2)CC1`: “inactive”; for `COC(=O)[C@@H](N)Cc1ccc(O)c(O)c1`: “inactive”. Next, `O=C1NCN(c2ccccc2)C12CCN(CCCC(c1ccc(F)cc1)c1ccc(F)cc1)CC2`: “inactive”. On to `NS(=O)(=O)c1cc2c(cc1Cl)NC(C1CC3C=CC1C3)NS2(=O)=O` (stereo not given), for which the result was inactive. The same measure for `CC(=O)OC(C)C[N+](C)(C)C` (stereo not given): “inactive”. For `Cc1ccc(=O)n(-c2ccccc2)c1`, the call was inactive.

`COC(=O)C1=C(C)NC(C)=C(C(=O)OC(C)(C)CN(C)CCC(c2ccccc2)c2ccccc2)C1c1cccc([N+](=O)[O-])c1` (stereo not given): the result was inactive. Next, `CN/C(=C\[N+](=O)[O-])NCCSCc1ccc(CN(C)C)o1`: “inactive”. The same measure for `c1cnc(N2CCN(Cc3ccc4c(c3)OCO4)CC2)nc1`: “inactive”. The same measure for `CCc1cccc(N(C)C(N)=Nc2cccc3ccccc23)c1`: “inactive”. Regarding `Cc1nc2sccn2c(=O)c1CCN1CCC(=C(c2ccc(F)cc2)c2ccc(F)cc2)CC1`, the result was inactive. The same measure for `CCCOc1ccccc1-c1nc2n[nH]nc2c(=O)[nH]1`: “inactive”; for `CCN1CCc2nc(N)oc2CC1`: “inactive”.

With `CC(C)NNC(=O)c1ccncc1`, the result was inactive. Take `COc1ccc2c(c1OC)C(=O)O[C@@H]2[C@H]1c2c(cc3c(c2OC)OCO3)CCN1C`: the call was inactive. As to `CCCN1C[C@H](CSC)C[C@@H]2c3cccc4[nH]cc(c34)C[C@H]21`, the call was inactive.

Turning to `c1cc(CN2CCCCC2)cc(OCCCNc2nc3ccccc3s2)c1`, the compound was called inactive. For the compound `COc1ccc([C@@H]2Sc3ccccc3N(CCN(C)C)C(=O)[C@@H]2OC(C)=O)cc1`, the compound was classed as inactive. The same measure for `CCN(CC)CCCN(c1ccccc1)C1Cc2ccccc2C1`: “inactive”.
